# Source: ChEMBL document CHEMBL2218924, “A broad activity screen in support of a chemogenomic map for kinase signalling research and drug discovery” (Biochem J, 2013)
# Tests used:
# [1] = biological target: Tyrosine-protein kinase Fer (Homo sapiens) (UniProt P16591); settings: at 10 µM
# [2] = biological target: Tyrosine-protein kinase Fes/Fps (Homo sapiens) (UniProt P07332); settings: at 1 µM
# [3] = biological target: Tyrosine-protein kinase Fes/Fps (Homo sapiens) (UniProt P07332); settings: at 10 µM
# [4] = biological target: Tyrosine-protein kinase Fgr (Homo sapiens) (UniProt P09769); settings: at 1 µM
# [5] = biological target: Tyrosine-protein kinase Fgr (Homo sapiens) (UniProt P09769); settings: at 10 µM
# [6] = biological target: Vascular endothelial growth factor receptor 1 (Homo sapiens) (UniProt P17948); settings: at 1 µM
# [7] = biological target: Vascular endothelial growth factor receptor 1 (Homo sapiens) (UniProt P17948); settings: at 10 µM
# [8] = biological target: Vascular endothelial growth factor receptor 3 (Homo sapiens) (UniProt P35916); settings: at 1 µM
# [9] = biological target: Vascular endothelial growth factor receptor 3 (Homo sapiens) (UniProt P35916); settings: at 10 µM
# [10] = biological target: Macrophage colony-stimulating factor 1 receptor (Homo sapiens) (UniProt P07333); settings: at 1 µM
# [11] = biological target: Macrophage colony-stimulating factor 1 receptor (Homo sapiens) (UniProt P07333); settings: at 10 µM
# [12] = biological target: T1, Mitogen-activated protein kinase kinase kinase kinase 2 (Homo sapiens) (UniProt Q12851); settings: at 1 µM
# T1 sequence (whole entry): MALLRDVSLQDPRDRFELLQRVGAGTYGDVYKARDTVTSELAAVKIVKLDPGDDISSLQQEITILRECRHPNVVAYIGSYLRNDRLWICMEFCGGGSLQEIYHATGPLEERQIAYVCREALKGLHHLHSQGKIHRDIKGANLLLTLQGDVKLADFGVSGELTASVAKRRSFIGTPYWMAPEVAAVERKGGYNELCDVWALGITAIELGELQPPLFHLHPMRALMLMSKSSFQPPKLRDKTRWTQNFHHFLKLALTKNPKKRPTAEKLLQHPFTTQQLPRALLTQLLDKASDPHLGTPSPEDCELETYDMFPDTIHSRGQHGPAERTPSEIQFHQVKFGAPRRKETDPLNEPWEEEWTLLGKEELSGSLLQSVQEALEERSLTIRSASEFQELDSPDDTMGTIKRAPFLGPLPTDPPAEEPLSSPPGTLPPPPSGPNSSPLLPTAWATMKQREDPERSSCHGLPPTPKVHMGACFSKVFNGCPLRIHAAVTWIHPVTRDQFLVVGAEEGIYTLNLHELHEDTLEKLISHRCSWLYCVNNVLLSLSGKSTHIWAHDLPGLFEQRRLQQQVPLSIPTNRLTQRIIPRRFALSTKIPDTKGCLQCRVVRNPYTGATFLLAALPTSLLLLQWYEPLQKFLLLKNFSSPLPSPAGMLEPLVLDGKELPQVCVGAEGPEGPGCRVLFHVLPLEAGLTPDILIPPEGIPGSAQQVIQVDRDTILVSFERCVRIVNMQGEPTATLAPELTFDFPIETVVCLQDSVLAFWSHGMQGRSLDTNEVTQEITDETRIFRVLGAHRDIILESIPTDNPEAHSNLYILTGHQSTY
# [13] = biological target: T1, Mitogen-activated protein kinase kinase kinase kinase 2 (Homo sapiens); settings: at 10 µM
# [14] = biological target: Receptor-type tyrosine-protein kinase FLT3 (Homo sapiens) (UniProt P36888); settings: at 10 µM
# [15] = biological target: Tyrosine-protein kinase Fyn (Homo sapiens) (UniProt P06241); settings: at 1 µM
# [16] = biological target: Tyrosine-protein kinase Fyn (Homo sapiens) (UniProt P06241); settings: at 10 µM
# [17] = biological target: G protein-coupled receptor kinase 6 (Homo sapiens) (UniProt P43250); settings: at 10 µM
# [18] = biological target: Receptor-type tyrosine-protein kinase FLT3 (Homo sapiens) (UniProt P36888); settings: at 1 µM
# [19] = biological target: G protein-coupled receptor kinase 5 (Homo sapiens) (UniProt P34947); settings: at 10 µM
# [20] = biological target: T2, Rhodopsin kinase GRK7 (Homo sapiens) (UniProt Q8WTQ7); settings: at 1 µM
# T2 sequence (whole entry): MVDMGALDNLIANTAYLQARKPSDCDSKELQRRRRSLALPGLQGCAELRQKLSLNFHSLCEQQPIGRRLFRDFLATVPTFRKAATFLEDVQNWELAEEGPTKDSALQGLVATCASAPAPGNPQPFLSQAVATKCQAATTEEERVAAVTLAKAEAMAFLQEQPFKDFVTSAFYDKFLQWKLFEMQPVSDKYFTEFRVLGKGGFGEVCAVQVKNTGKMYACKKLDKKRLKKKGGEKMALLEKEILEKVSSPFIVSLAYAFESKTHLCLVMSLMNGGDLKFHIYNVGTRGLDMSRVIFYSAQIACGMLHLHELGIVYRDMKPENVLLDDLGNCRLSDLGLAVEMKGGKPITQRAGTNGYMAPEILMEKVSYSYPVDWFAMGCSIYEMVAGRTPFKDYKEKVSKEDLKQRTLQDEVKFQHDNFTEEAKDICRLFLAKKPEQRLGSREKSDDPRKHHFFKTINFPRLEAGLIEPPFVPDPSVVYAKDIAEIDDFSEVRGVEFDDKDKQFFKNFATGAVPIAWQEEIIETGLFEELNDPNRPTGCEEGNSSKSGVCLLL
# Tyrosine-protein kinase Fgr (Homo sapiens), sequence (P09769 2-529 limits assumed): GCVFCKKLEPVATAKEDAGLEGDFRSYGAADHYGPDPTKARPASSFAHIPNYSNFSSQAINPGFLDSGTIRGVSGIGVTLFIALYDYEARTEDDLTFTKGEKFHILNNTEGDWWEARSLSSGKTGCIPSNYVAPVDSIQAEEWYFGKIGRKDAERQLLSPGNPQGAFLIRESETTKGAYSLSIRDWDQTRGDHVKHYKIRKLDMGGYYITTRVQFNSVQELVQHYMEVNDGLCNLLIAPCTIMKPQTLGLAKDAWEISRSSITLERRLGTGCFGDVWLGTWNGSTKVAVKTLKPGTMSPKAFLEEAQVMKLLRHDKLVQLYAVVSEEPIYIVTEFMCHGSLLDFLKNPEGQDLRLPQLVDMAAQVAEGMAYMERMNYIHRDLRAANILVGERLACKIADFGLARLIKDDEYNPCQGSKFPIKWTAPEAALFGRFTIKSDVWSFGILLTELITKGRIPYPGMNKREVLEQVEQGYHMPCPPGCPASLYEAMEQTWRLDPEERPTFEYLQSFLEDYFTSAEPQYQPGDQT
# Macrophage colony-stimulating factor 1 receptor (Homo sapiens), sequence (P07333 whole entry): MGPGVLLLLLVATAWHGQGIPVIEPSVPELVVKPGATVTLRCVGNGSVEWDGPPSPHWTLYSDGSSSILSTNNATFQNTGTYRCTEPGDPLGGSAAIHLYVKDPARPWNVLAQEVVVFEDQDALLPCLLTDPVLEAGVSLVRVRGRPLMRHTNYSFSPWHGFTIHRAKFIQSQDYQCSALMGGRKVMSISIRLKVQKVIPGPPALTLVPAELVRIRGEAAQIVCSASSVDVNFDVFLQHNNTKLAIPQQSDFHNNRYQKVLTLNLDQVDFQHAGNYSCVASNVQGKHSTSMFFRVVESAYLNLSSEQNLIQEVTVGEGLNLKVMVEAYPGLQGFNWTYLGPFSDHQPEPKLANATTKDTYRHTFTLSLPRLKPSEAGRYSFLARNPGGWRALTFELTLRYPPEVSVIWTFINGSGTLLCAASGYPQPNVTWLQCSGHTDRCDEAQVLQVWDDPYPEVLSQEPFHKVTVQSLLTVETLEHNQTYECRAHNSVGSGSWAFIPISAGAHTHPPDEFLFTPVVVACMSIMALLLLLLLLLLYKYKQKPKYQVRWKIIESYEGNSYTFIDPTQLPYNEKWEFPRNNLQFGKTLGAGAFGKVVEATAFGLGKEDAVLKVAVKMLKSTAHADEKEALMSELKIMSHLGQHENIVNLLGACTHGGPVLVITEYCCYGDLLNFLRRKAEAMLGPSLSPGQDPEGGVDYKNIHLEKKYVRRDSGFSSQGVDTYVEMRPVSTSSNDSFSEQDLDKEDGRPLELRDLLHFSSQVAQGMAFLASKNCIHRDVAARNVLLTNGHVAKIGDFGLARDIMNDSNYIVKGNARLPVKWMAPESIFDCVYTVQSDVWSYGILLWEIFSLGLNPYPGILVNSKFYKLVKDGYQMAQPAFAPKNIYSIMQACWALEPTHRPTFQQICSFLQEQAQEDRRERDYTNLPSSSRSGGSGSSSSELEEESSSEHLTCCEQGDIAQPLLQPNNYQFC
# Tyrosine-protein kinase Fyn (Homo sapiens), sequence (P06241 2-537 limits assumed): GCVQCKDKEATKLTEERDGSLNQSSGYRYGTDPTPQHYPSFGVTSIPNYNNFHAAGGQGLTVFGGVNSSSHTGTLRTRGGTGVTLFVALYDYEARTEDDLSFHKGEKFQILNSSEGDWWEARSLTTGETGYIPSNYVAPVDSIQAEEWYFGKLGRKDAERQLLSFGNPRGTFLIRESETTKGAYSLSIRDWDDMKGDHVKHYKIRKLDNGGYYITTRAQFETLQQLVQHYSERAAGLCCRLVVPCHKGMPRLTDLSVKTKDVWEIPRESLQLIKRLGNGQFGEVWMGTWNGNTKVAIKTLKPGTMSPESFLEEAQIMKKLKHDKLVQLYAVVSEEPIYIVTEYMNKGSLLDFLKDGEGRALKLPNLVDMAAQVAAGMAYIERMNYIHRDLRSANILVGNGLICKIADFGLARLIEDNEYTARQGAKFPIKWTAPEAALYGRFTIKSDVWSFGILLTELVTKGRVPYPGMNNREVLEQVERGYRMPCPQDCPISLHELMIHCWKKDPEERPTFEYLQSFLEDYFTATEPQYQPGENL
# Tyrosine-protein kinase Fes/Fps (Homo sapiens), sequence (P07332 whole entry): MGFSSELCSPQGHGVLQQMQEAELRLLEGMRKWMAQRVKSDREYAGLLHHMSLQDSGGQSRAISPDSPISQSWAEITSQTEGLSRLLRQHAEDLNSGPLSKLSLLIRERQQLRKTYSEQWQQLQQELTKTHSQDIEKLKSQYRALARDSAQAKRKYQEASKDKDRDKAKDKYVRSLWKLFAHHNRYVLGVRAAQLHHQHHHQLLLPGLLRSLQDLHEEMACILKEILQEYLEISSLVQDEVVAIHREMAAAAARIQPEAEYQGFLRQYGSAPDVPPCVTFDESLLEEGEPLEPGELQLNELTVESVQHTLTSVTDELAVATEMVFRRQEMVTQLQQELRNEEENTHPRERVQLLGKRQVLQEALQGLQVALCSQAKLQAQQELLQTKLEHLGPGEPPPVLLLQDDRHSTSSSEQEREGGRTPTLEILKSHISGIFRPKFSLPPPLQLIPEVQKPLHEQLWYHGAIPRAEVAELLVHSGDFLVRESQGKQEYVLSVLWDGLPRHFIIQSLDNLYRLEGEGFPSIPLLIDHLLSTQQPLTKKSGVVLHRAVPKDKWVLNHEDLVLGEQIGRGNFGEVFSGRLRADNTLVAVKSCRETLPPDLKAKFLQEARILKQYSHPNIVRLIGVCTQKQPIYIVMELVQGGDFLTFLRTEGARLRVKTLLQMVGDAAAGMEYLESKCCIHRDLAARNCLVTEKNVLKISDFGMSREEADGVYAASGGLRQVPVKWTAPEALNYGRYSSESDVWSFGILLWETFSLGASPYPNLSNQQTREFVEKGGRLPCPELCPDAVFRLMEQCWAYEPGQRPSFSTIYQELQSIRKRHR
# G protein-coupled receptor kinase 6 (Homo sapiens), sequence (P43250 whole entry, looked up): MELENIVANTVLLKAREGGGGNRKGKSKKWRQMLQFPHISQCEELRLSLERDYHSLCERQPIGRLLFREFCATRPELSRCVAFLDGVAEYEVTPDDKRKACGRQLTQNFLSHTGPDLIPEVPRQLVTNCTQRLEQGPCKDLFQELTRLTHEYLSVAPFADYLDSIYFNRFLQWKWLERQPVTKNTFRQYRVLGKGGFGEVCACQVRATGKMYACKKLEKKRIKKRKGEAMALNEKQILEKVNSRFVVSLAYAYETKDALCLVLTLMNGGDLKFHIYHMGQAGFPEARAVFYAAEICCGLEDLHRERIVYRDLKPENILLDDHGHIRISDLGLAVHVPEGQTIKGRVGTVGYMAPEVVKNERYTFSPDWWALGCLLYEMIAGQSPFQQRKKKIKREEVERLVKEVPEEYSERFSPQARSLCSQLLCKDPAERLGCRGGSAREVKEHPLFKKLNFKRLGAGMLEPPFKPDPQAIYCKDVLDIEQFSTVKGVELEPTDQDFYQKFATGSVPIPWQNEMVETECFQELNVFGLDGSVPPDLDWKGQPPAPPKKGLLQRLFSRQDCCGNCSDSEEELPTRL
# G protein-coupled receptor kinase 5 (Homo sapiens), sequence (P34947 whole entry, looked up): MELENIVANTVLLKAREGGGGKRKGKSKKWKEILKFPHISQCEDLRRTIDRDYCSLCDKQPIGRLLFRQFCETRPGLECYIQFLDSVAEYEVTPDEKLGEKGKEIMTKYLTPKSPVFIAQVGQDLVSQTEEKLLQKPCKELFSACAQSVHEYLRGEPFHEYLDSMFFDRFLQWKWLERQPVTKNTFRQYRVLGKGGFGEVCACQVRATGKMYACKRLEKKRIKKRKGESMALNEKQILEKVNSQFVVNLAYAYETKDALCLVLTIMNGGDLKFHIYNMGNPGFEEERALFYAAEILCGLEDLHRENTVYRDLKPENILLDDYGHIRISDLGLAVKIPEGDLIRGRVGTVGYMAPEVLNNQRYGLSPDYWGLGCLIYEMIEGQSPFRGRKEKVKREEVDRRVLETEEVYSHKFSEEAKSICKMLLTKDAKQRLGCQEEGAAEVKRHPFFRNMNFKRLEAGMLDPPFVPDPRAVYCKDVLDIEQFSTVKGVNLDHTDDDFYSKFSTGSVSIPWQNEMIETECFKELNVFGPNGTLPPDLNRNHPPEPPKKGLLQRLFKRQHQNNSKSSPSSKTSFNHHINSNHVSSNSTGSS
# Tyrosine-protein kinase Fer (Homo sapiens), sequence (P16591 whole entry, looked up): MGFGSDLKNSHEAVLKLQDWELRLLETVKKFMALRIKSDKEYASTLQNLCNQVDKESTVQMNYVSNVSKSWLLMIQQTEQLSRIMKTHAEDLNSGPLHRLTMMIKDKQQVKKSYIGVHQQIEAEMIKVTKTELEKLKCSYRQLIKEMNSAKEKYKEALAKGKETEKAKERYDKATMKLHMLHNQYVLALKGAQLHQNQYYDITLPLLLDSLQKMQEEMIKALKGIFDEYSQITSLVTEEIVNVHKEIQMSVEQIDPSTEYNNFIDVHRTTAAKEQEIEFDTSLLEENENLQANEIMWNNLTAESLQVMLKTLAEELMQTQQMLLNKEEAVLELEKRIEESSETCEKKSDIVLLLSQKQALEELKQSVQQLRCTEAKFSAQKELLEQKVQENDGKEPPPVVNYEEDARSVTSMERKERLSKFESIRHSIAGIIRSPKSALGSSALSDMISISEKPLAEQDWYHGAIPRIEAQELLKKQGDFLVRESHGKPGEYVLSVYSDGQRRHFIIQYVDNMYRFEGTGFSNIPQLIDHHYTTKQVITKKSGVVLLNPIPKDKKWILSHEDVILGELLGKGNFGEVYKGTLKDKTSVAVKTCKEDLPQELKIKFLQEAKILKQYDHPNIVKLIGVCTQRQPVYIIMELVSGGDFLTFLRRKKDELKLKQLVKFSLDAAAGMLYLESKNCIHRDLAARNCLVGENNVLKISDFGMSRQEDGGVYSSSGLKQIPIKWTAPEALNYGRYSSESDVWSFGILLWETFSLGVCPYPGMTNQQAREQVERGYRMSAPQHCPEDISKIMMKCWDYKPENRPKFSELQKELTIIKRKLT
Structure (SMILES),residual activity [1] [%],residual activity [2] [%],residual activity [3] [%],residual activity [4] [%],residual activity [5] [%],residual activity [6] [%],residual activity [7] [%],residual activity [8] [%],residual activity [9] [%],residual activity [10] [%],residual activity [11] [%],residual activity [12] [%],residual activity [13] [%],residual activity [14] [%],residual activity [15] [%],residual activity [16] [%],residual activity [17] [%],residual activity [18] [%],residual activity [19] [%],residual activity [20] [%]
N#C/C(=C1/Nc2ccccc2S1)c1ccnc(NCCc2cccnc2)n1,60,96,73,81,44,78,33,68,22,70,31,79,18,,,,,,,
O=S(=O)(NCCNC/C=C/c1ccc(Br)cc1)c1cccc2cnccc12,71,75,27,,59,,35,81,26,116,,76,42,46,75,55,81,,,
O=c1cc(N2CCOCC2)oc2c1ccc1ccccc12,96,,98,107,94,98,95,94,92,111,102,91,86,97,83,102,92,101,96,98
Nc1n[nH]c2nc3ccccc3nc12,90,95,87,100,87,89,66,79,44,74,66,78,37,45,73,73,85,70,94,
COc1ccc2c(c1)c(C1=C(c3c[nH]c4ccccc34)C(=O)NC1=O)cn2CCCN(C)C,58,96,26,,33,2,0,2,0,59,36,75,30,0,,60,,21,51,
COc1ccc(-c2cnc3c(-c4ccsc4)cnn3c2)cc1,98,,82,,,33,48,21,7,28,5,96,83,19,98,84,88,53,,
COc1ccc(Cl)cc1NC(=O)Nc1cc(C)nc2ccccc12,,,94,99,82,96,91,,93,89,73,93,77,,,,92,,,99
O=c1cc(N2CCOCC2)oc2c(-c3ccccc3)cccc12,,,,,,,,,72,66,62,,70,,,,77,,,
O=C1Cc2c([nH]c3ccc(Br)cc23)-c2ccccc2N1,,63,38,,,77,39,56,22,49,23,6,-1,34,31,11,,65,96,
c1ccc(-c2cnc(Nc3ccc(OCCN4CCCC4)cc3)s2)cc1,,123,59,63,11,4,0,2,1,1,1,100,39,0,55,13,,4,105,105
O=S(=O)(c1cccc2cnccc12)N1CCCNCC1,,,,,,,,,52,,,,83,,,,,,,
O=C1NC(=O)C(c2cn(CCCO)c3ncccc23)=C1c1cnccn1,94,,,95,97,41,46,28,30,54,49,86,79,51,69,87,,57,93,
CC(C)N(CCC(=O)c1ccc2ccccc2c1)Cc1ccccc1,87,,,,,,,,,,125,82,80,82,88,88,,,,
NC(=O)c1ccc(-c2nc(-c3ccc4c(c3)OCCO4)c(-c3ccccn3)[nH]2)cc1,,,,,,82,70,79,46,74,64,,94,51,81,83,88,64,,
COc1ccc(CNC(=O)Nc2ncc([N+](=O)[O-])s2)cc1,,,,31,28,74,49,59,17,77,58,,,,105,,,,,
Cc1cc(C)c(/C=C2\C(=O)Nc3ccccc32)[nH]1,55,,,53,30,3,0,1,0,2,0,57,11,0,75,19,,1,,74
Cn1c2ccccc2c2c3c(c4c5ccccc5n(CCC#N)c4c21)CNC3=O,4,,,41,47,4,4,2,3,14,5,2,1,0,47,58,,0,75,16
CCN1/C(=C/C(C)=O)Sc2ccc(OC)cc21,,,,,73,,81,,65,81,66,74,55,39,80,,79,64,,
